Measured values from PubChem BioAssay AID504891 (National Center for Advancing Translational Sciences (NCATS), 2011).
Among all 390,000 compounds or so, about 35 (0.009%) were called active. About 6% were inconclusive and are not listed. Many of the other results were omitted from the sample, so actives are more common in it than they were. Values without a mark were called inactive. Calls come from the whole dose curve; as a rule, active = well fitted inhibition curve with a large enough effect in the polarisation, with a control signal flat (not every such curve was filed as active); inconclusive = small, poorly fitted or top-dose-only effect, or effect the other way, or a change in a side signal; inactive = no such curve, though single readings can be large or run the other way; the % refers to the polarisation.

Target: Peptidyl-prolyl cis-trans isomerase NIMA-interacting 1 (Homo sapiens) (UniProt Q13526)
Sequence (Q13526 whole entry, looked up): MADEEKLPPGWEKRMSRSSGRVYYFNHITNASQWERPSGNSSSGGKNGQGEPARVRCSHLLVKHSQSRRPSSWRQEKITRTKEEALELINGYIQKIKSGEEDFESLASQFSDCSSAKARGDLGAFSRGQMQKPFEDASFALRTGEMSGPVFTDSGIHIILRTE
Assay: qHTS Assay to Find Inhibitors of Pin1
Settings: Pin1 FP peptide displacement, HiFluor488, 10 min; series mostly up to 115 µM; activity, negative = inhibition: at the top concentration
Description: NIH Molecular Libraries Probe Production Network [MLPCN]
NIH Chemical Genomics Center [NCGC]
The unique chemical properties of Pro allow for the adoption of two completely distinct amide bond conformations (cis and trans). Peptidyl-prolyl cis/trans isomerases (PPIases) are evolutionary conserved enzymes that catalyze cis/trans isomerization of peptidyl-prolyl peptide bonds. Distinct from all other PPIases such as cyclophilins and FK506-binding proteins (FKBPs), Pin1 binds a subset of phos.Ser/Thr-Pro-containing proteins using its protein-targeting WW domain and isomerizes only specific phos.Ser/Thr-Pro bonds, which cannot be effectively catalyzed by other known PPIases.
Pin1-catalyzed conformational regulation can control a spectrum of activities of many key regulators in diverse cellular processes such as cell growth, genotoxic and other stress responses, immune response, germ cell development, neuronal differentiation and survival. Pin1 has emerged as a novel molecular timer that modulates its multiple targets at various steps of a given cellular process to synergistically control the amplitude and duration of a cellular response or process. Importantly, Pin1 is tightly regulated by multiple levels and its deregulation has an important role in a growing number of pathological conditions, including cancer, Alzheimer's disease, aging, asthma and microbial infection, providing a potentially new therapeutic option.
The goal of this screen is to find small-molecule inhibitors of Pin1 using a fluorescence polarization competition assay. A HiFluor-488-labeled peptide binds to the active site of Pin1 and can be displaced by compounds. Compounds were screened as a concentration-titration series that ranged from 57 uM to 0.7 nM.
NCGC Assay Protocol Summary:
Pin1 (0.6 uM) was dispensed into black, solid 1536-well plates at 2 uL/well in 10 mM HEPES (pH 7.5), 10 mM NaCl, 0.01% Tween20, 1 mM DTT, and 1% glycerol. Then, 23 nL of compounds or DMSO were delivered to each well using a pin tool. Two uL of Pin1-1b-HiFluor488 peptide (10 mM HEPES (pH 7.5), 10 mM NaCl, 0.01% Tween20, 1 mM DTT, and 1% glycerol, 0.02 uM Pin1-1b-HiFluor488) was then dispensed, and plates were incubated at room temperature for 10 min. The plates were measured on a ViewLux plate reader for fluorescence polarization signal using a 480/20 nM nm excitation filter and 540/25 nM nm S and P emission filters with a 20 second exposure. The %Activity was determined from the corrected fluorescence polarization values. Unlabeled Pin1-1c peptide was used as a control (3.5 mM two-fold serial; 20 uM final concentration) along with a 1x (0.3 uM) and 0x (no-enzyme) Pin1 enzyme control to normalize %Activity of identified inhibitors; 0x enzyme values corresponded to 100%Activity (full inhibition), while 1x Pin1 enzyme values were used to normalize 0%Activity (no inhibition).
Concentration-response curves were fitted to the signals arising from the resulting fluorescence polarization. The concentration-effect curves were then classified based on curve quality (r2), response magnitude and degree of measured activity, and compounds were subsequently categorized based on their curve class.
Keywords: Peptidyl prolyl isomerase, Pin1, fluorescence polarization, MLSMR, MLPCN, NIH Roadmap, qHTS, NCGC
Potency is the fitted concentration of half-maximal effect.

Row | SMILES | activity, negative = inhibition [%] | Potency
1 | C=C1CCN(C(CC(C)C)C(=O)N2CCOCC2)S(=O)(=O)c2ccccc21 (stereo not drawn) | 11.6 | 
2 | O=C(NCc1ccccn1)[C@]1(C(F)(F)F)C[C@H](CCc2ccccc2)CCCO1 | -0.539 | 
3 | OCCNc1ncnc2oc(-c3ccco3)c(-c3ccco3)c12 | -1.56 | 
4 | CC(=O)c1sc(N2C(=O)c3oc4ccccc4c(=O)c3C2c2ccc(C)cc2)nc1C (stereo not drawn) | -2.64 | 
5 | O=S(=O)(c1ccc2c(c1)OCCO2)N1CCN(S(=O)(=O)c2cc(F)ccc2F)CC1 | -1.33 | 
6 | Oc1ccc(/C=C/c2c(F)cccc2F)c2cccnc12 | 0.14 | 
7 | COc1ccc(C2Nc3ccccc3C(=O)N2Cc2ccco2)cc1COc1cccc(NC(C)=O)c1 (stereo not drawn) | 47.2 | 
8 | COC(=O)c1ccccc1S(=O)(=O)Nc1ccc(OC)cc1 | 12.7 | 
9 | c1coc(CCNc2ncnc3ccc(-c4ccc5c(c4)OCO5)cc23)c1 | 26.5 | 
10 | Cc1noc(C)c1-c1ccc2ncnc(NCc3ccc(F)c(F)c3)c2c1 | -7.12 | 
11 | CN(Cc1cncn1C)c1ncnc2ccc(-c3ccc4c(c3)OCO4)cc12 | -0.072 | 
12 | COc1ccccc1Cc1nc2ccccc2nc1SCC(=O)N1CCCc2ccccc21 | -0.247 | 
13 | COC(=O)C(CC(C)C)NS(=O)(=O)c1cc(Br)ccc1Br (stereo not drawn) | -1.84 | 
14 | COc1ccc(OC)c(NC(=O)C2CCN(S(=O)(=O)c3ccc(C)cc3)CC2)c1 | 12.5 | 
15 | COc1ccc(N2CCN(S(=O)(=O)CCNC(=O)C(c3ccccc3)c3ccccc3)CC2)cc1 | -3.85 | 
16 | Cc1ccc(S(=O)(=O)CCC(=O)OCC(=O)N(C)C2CCS(=O)(=O)C2)cc1 (stereo not drawn) | -16 | 
17 | CCCCN(CC)CCCNC(=O)Cn1ncc2c([nH]c3ccc(C)cc32)c1=O | -1.71 | 
18 | O=C(Cn1c(-c2cccs2)cc2ccccc21)NCCc1ccc(Cl)cc1 | 1.33 | 
19 | O=S(=O)(NCCc1nnc2ccc(SCc3ccc(Cl)cc3Cl)nn12)c1ccccc1 | -1.54 | 
20 | COC(=O)c1cnn(-c2ccc(C(=O)Nc3ccc(OC(F)(F)F)cc3)cc2)c1N | -8.42 | 
21 | CC(C)Oc1cccc(-c2cnc(N3CCC(C(N)=O)CC3)s2)c1 | 1.95 | 
22 | CNC(=O)CN1C(=O)c2cccnc2Sc2ccccc21 | 8.77 | 
23 | COc1cccc(C2C(C(=O)Nc3ccc(C)cc3C)=C(C)Nc3c(C(=O)Nc4ccccc4)cnn32)c1 (stereo not drawn) | 11.3 | 
24 | O=C(CNC(=O)c1ccc(Cl)cc1Cl)OC(C(=O)Nc1cc(C(F)(F)F)ccc1Cl)c1ccccc1 (stereo not drawn) | 36.8 | 
25 | CCOC(=O)c1ccc(NC(=O)CC2C(=O)N(c3ccccc3)C(=O)N2Cc2cccs2)cc1 (stereo not drawn) | 13.3 | 
26 | CN(C(=O)COC(=O)c1cc(-c2ccco2)nc2ccccc12)C1CCS(=O)(=O)C1 (stereo not drawn) |  | 35.5 µM (active)
27 | O=[S+]([O-])(c1ccc2c(c1)OCCO2)N1CCN([S+](=O)([O-])c2c(Cl)cc(Cl)cc2Br)CC1 | 13.4 | 

Row | SMILES | activity, negative = inhibition [%] | Potency
28 | O=C(CSc1nc(-c2cccc(F)c2)[nH]c1-c1ccccc1)Nc1ccc2c(c1)OCO2 | 16.5 | 
29 | COc1ccccc1CNC(=O)c1ccc(NC(=O)N2CC(C)Sc3ccccc32)cc1 (stereo not drawn) | 7.05 | 
30 | Cc1ccc(CNC(=O)CSc2c(C)cnc3c2c(=O)n(C)c(=O)n3C)cc1 | -9.06 | 
31 | CC(C)(C)c1ccc(C(=O)NCC(c2ccc(Cl)cc2)N2CCOCC2)cc1 (stereo not drawn) | 7.78 | 
32 | N#Cc1nc(NCc2ccc(Cl)c(Cl)c2)c2ncn(CCCO)c2n1 | -3.83 | 
33 | CC(CNC(=O)c1nnc(Cc2cccc(F)c2)o1)c1ccccc1 (stereo not drawn) | -7 | 
34 | Cc1ccc2sc(N(Cc3cccnc3)C(=O)C3COc4ccccc4O3)nc2c1C (stereo not drawn) | 6.41 | 
35 | O=C1C(F)N([S+](=O)([O-])c2ccc3c(c2)OCCO3)CCN1[S+](=O)([O-])c1c(F)cccc1F (stereo not drawn) | 0.717 | 
36 | CCOc1ccc2oc(=O)cc(CN3CCN(C(=O)c4ccc(F)cc4)CC3)c2c1 | -0.135 | 
37 | O=C(c1ccc2c(c1)N(Cc1ccccc1)C(=O)c1ccccc1S2(=O)=O)N1CCC(Cc2ccccc2)CC1 | 4.02 | 
38 | CN1C(=O)c2ccccc2Sc2ccc(NC(=O)Cc3ccc(Cl)cc3)cc21 | 26.7 | 
39 | Cc1ccc(Cn2c(=O)n(-c3ccc(C)cc3)c(=O)c3c2c2cc(C)ccc2n3C)cc1 | -5.52 | 
40 | CS(=O)(=O)c1ccc(-c2nnc(NC(=O)c3ccc4c(c3)OCCO4)o2)cc1 | 0.171 | 
41 | CC(=O)OCC(NC(=O)C(Cc1ccccc1)NC(=O)OC(C)(C)C)C1OC(n2ccc(=O)[nH]c2=O)C(OC(C)=O)C1OC(C)=O (stereo not drawn) | -9.82 | 
42 | Cc1ccc(-c2nc3ccccn3c2Nc2ccc(F)cc2)o1 | -7.84 | 
43 | N#Cc1ccc(OC2=NS(=O)(=O)c3ccccc32)cc1 | -6.79 | 
44 | Cc1noc(C)c1-c1ccc2ncnc(NCc3ccc4[nH]ccc4c3)c2c1 | 4.44 | 
45 | CC(=O)Nc1ccc(S(=O)(=O)N2N=NC3C2C2CC4C3(CN(C(=O)OC(C)(C)C)S4(=O)=O)O2)cc1 (stereo not drawn) | 1.34 | 
46 | Cn1nnnc1Sc1ncnc2scc(-c3ccccc3[N+](=O)[O-])c12 | 0.265 | 
47 | CCN(Cc1ccccc1)C(=O)c1cn(-c2cccc(OC)c2)c(=O)c2ccccc12 | -15.2 | 
48 | CCc1nnc(SCc2c(F)cccc2Cl)c2cc3sccc3n12 | 0.246 | 
49 | Cc1cc2c(cc3c(SCc4nc(-c5ccccc5)oc4C)nnc(C)n32)o1 | 8.69 | 
50 | CCCCN(C)CCCNC(=O)CN1N=C(c2ccc(OC)cc2)CCC1=O | 2.62 | 
51 | CCc1ccccc1NC(=O)c1ccc2nc(CCc3ccccc3)oc2c1 | 2.6 | 
52 | NC(=O)C1CCN(c2ncc(-c3ccc(Cl)cc3)s2)CC1 | 6.84 | 
53 | Cc1nn2c(=O)cc(COC(=O)c3ccccc3NC(=O)COc3ccccc3C)nc2s1 | 1.55 | 
